Test results from PubChem BioAssay (NCI).
The panel holds about 83,000 compounds, 20% with a hit somewhere; the sample as a whole holds those more often.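 Plates (96-well) were seeded with cells, treated with compound at one concentration, and incubated for 48 hours before percent growth was determined.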 A number with no mark means an inactive call. The source made the active and inactive calls. Rule for the calls: active = growth percent below 10; inactive = the rest.

Tests used:
Assay in all cases: NCI-60 one-dose screen, 48 h (100 = growth as untreated, 0 = no growth, -100 = all killed)
Settings in all cases: 10 µM unless noted
NCI-H23 lung = system: NCI-H23 lung
NCI-H226 lung = system: NCI-H226 lung
NCI-H322M lung = system: NCI-H322M lung
HOP-62 NSCLC = system: HOP-62 NSCLC
NCI-H460 lung = system: NCI-H460 lung
HOP-92 NSCLC = system: HOP-92 NSCLC
NCI-H522 lung = system: NCI-H522 lung
A549/ATCC NSCLC = system: A549/ATCC NSCLC
786-0 renal = system: 786-0 renal
COLO 205 colon = system: COLO 205 colon
DU-145 prostate = system: DU-145 prostate
K-562 leukemia = system: K-562 leukemia
MALME-3M melanoma = system: MALME-3M melanoma
MDA-MB-231 breast = system: MDA-MB-231 breast
RXF 393 renal = system: RXF 393 renal
SF-268 CNS = system: SF-268 CNS
SF-295 CNS = system: SF-295 CNS
SF-539 CNS = system: SF-539 CNS
UACC-257 melanoma = system: UACC-257 melanoma
M14 melanoma = system: M14 melanoma

Row | SMILES | growth (NCI-H23 lung) [%] | growth (NCI-H226 lung) [%] | growth (NCI-H322M lung) [%] | growth (HOP-62 NSCLC) | growth (NCI-H460 lung) | growth (HOP-92 NSCLC) | growth (NCI-H522 lung) | growth (A549/ATCC NSCLC) | growth (786-0 renal) | growth (COLO 205 colon) | growth (DU-145 prostate) | growth (K-562 leukemia) | growth (MALME-3M melanoma) | growth (MDA-MB-231 breast) | growth (RXF 393 renal) | growth (SF-268 CNS) [%] | growth (SF-295 CNS) | growth (SF-539 CNS) | growth (UACC-257 melanoma) | growth (M14 melanoma)
1 | CNC(=O)c1cc(Oc2ccc(NC(=O)Nc3ccc(Cl)c(SC)c3)c(F)c2)ccn1 | 29.7 | 40.4 | 74.5 | 62.1% | 58.2% | 48.8% | 17.5% | 39.9% | 88.5% | 24.4% | 72.1% | 18.1% | 27.5% | 50.1% | 85.9% | 50.6 | 34% | 47.3% | 28.1% | 29.7%
2 | O=S(=O)(Nc1ccc(Cl)c(F)c1)c1ccc(-c2cnc(C3CC3)o2)cc1 | 25.2 | 58.6 | 39.7 | 32.5% | 13.5% | 42% | -15.8% (active) | 30.1% | 42.6% | 1.76% (active) | 16.6% | 12.3% | 35.3% | 37.8% | -7.66% (active) | 52.1 | 10.3% | -15.5% (active) | 52.9% | 19.5%
3 | CC1=CC(=NN=c2cc(C)n([O-])c(C)c2)C=C(C)[N+]1=O | 95.5 | 64.2 | 114 | 79.6% | 102% | 93.2% | 67.6% | 87.4% | 79.3% | 29.8% | 107% | 85% | 106% | 97.7% | 87.8% | 106 | 112% | 105% | 77.4% | 77.2%
4 | COc1cccc(-c2nn(C(C)(C)C)cc2-c2ccnc(NCCCNS(=O)(=O)c3cccc4ccccc34)c2)c1 | 109 | 109 | 111 | 103% | 104% | 104% | 95.6% | 104% | 103% | 115% | 107% | 104% | 114% | 106% | 109% | 108 | 101% | 113% | 110% | 101%
5 | O=C(/C=C/c1ccccc1)c1ccc(O)c(CN2CCN(c3cc4c(cc3F)c(=O)c(C(=O)O)cn4C3CC3)CC2)c1 | 34.4 | 40.4 | 22.7 | 25.1% | 34.7% | -5.65% (active) | 1.49% (active) | 17.6% | 23.9% | 89.8% | 31.3% | 16.7% | 18.9% | 33.3% | 17.4% | 28.1 | 4.62% (active) | 10.3% | 31.7% | 27.9%
6 | COc1ccc(C(=O)COc2ccc(/C=C3\Oc4ccc(OC)cc4C3=O)cc2)cc1 | 100 | 89.5 | 100 | 115% | 124% | 63.4% | -29.6% (active) | 105% | 114% | 128% | 116% | 16.8% | 102% | 89.7% | 110% | 121 | 81.9% | 104% | 94% | 110%
7 | CC(=O)O[C@H]1CC[C@]2(C)[C@H]3CC=C4[C@@H]5CC(C)(C)CC[C@]5(C(=O)NCCNCCN)CC[C@@]4(C)[C@]3(C)CC[C@H]2C1(C)C | 70.1 | 73.5 | 67.3 | -86.7% (active) | -69.8% (active) | -45.3% (active) | -86.9% (active) | -71.1% (active) | -95.3% (active) | -92.7% (active) | -45.3% (active) | -47.2% (active) | -71.2% (active) | -66.5% (active) | 44.9% | 74.3 | 92.8% | 70.3% | -42.3% (active) | -81.4% (active)
8 | COc1cc(CNc2oc(-c3ccccc3)c(-c3ccccc3)c2C#N)cc(CN2CCN(C)CC2)c1O | 73.1 | 88 | 89.2 | 79.2% | 33.4% | 43.9% | 71.5% | 56.8% | 67.2% | 54.3% | 59.9% | -9.86% (active) | 20.6% | 75.3% | 42.8% | 69.8 | 51.7% | 71.3% | -4.26% (active) | -62.2% (active)
